Publication PMC5540273 (PLoS ONE, 2017)

Tests used:
Details in all cases: concentration: 1 μM,replicates: in singlicate; n = 1
[1] = test system: T1, MEK5
T1 construct: gene MAP2K5

[2] = test system: T2, MEK6
T2 construct: gene MAP2K6

[3] = test system: MELK
[4] = test system: MERTK
[5] = test system: MET
[6] = test system: T3, MINK
T3 construct: gene MINK1

[7] = test system: MKK7
[8] = test system: MKNK1
[9] = test system: MKNK2
[10] = test system: T4, MLCK
T4 construct: gene MYLK3

[11] = test system: T5, MLK1
T5 construct: gene MAP3K9

[12] = test system: MLK2
[13] = test system: MLK3
[14] = test system: MRCKA
[15] = test system: T6, MRCKB
T6 construct: gene CDC42BPB

[16] = test system: MST1R
[17] = test system: T7, MST1
T7 construct: gene STK4

[18] = test system: T8, MST2
T8 construct: gene STK3

[19] = test system: T9, MST3
T9 construct: gene STK24

[20] = test system: MST4
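Further: KINOMEscan kinase panel screen.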

| Structure (SMILES) | %Inh [1] [%] | %Inh [2] [%] | %Inh [3] [%] | %Inh [4] [%] | %Inh [5] [%] | %Inh [6] [%] | %Inh [7] [%] | %Inh [8] [%] | %Inh [9] [%] | %Inh [10] [%] | %Inh [11] [%] | %Inh [12] [%] | %Inh [13] [%] | %Inh [14] [%] | %Inh [15] [%] | %Inh [16] [%] | %Inh [17] [%] | %Inh [18] [%] | %Inh [19] [%] | %Inh [20] [%] |
| --- | --- | --- | --- | --- | --- | --- | --- | --- | --- | --- | --- | --- | --- | --- | --- | --- | --- | --- | --- | --- |
| C[C@@H]1CCN(C(=O)CC#N)C[C@@H]1N(C)c1ncnc2[nH]ccc12 | 0 | 0 | 23 | 0 | 0 | 0 | 0 | 0 | 0 | 0 | 0 | 0 | 3 | 0 | 0 | 0 | 3 | 0 | 100 | 0 |
| CNC(=O)c1ccccc1Sc1ccc2c(/C=C/c3ccccn3)n[nH]c2c1 | 77 | 29 | 0 | 19 | 12 | 57 | 0 | 0 | 0 |  | 0 | 17 | 1 | 0 | 100 | 29 | 0 | 50 | 11 | 0 |
| C=CC(=O)Nc1cc2c(Nc3ccc(F)c(Cl)c3)ncnc2cc1OCCCN1CCOCC1 [GW781483] | 97.4 | 0 | 28 | 0 | 50 | 26 | 62 | 0 | 76 | 0 | 0 | 0 | 3 | 0 | 11 | 10 | 1 | 0 | 33 | 0 |
| CCN(CC)CCCCNc1ncc2cc(-c3c(Cl)cccc3Cl)c(NC(=O)NC(C)(C)C)nc2n1 | 88 | 16 | 19 | 82 | 60 | 45 | 0 | 1 | 0 | 11 | 0 | 40 | 4 | 0 | 0 | 10 | 40 | 31 | 74 | 86 |
| NC(=O)c1cc(-c2ccccc2)cc2c(C3CCNCC3)c[nH]c12 [GSK301362] | 16 | 0 | 0 | 38 | 9 | 56 | 18 | 0 | 13 | 0 | 9 | 12 | 0 | 18 | 13 | 40 | 43 | 86 | 0 | 0 |
| C[C@H]1Oc2cc(cnc2N)-c2c(nn(C)c2C#N)CN(C)C(=O)c2ccc(F)cc21 | 0 | 60 | 30 | 20 | 10 | 0 | 0 | 0 | 0 | 0 | 13 | 0 | 23 | 0 | 16 | 0 | 19 | 19 | 4 | 0 |
| O=C(NCCCN1CCOC1=O)c1cnc(NCc2cc(Cl)ccc2Cl)nc1NC1CCCC1 | 27 | 16 | 20 | 75 | 63 | 10 | 0 | 11 | 0 | 0 | 8 | 4 | 23 | 4 | 18 | 26 | 27 | 35 | 14 | 0 |
| Cc1cc2cn[nH]c2cc1-c1cccc2c(N)c(C(N)=O)nnc12 | 43 | 4 | 5 | 0 | 7 | 55 | 27 | 11 | 23 | 0 | 18 | 0 | 30 | 24 | 0 | 11 | 90.2 | 88 | 11 | 69 |
| Cc1ccc2c(-c3ccncc3)c(-c3ccc(F)cc3)nn2c1.Cl [GW461484] | 9 | 0 | 14 | 13 | 0 | 72 | 0 | 23 | 37 | 0 | 10 | 0 | 0 | 5 | 0 | 38 | 5 | 7 | 2 | 0 |
| Cc1occc1-c1nc(N)c(OC[C@@H](N)Cc2c[nH]c3ccccc23)cc1-c1cc2c(C)n[nH]c2cn1 [GSK1660450] | 77 | 0 | 35 | 31 | 0 | 97.5 | 0 | 0 | 7 | 2 | 29 | 0 | 22 | 78 | 97.6 | 0 | 96.8 | 78 | 91.2 | 94.9 |
| Cl.Oc1cc(-c2nc(-c3ccccc3)[nH]c2-c2ccncc2)ccc1Cl [SB-386023] | 11 | 0 | 23 | 0 | 9 | 5 | 10 | 0 | 12 | 0 | 0 | 0 | 3 | 0 | 0 | 22 | 0 | 27 | 0 | 9 |
| Cc1n[nH]c2ccc(-c3cc(OC[C@@H](N)Cc4ccccc4)cnc3-c3ccoc3)cc12.O=C(O)C(F)(F)F.O=C(O)C(F)(F)F [GSK507358] | 85 | 27 | 30 | 9 | 0 | 96.7 | 21 | 0 | 0 | 90 | 0 | 0 | 0 | 28 | 15 | 33 | 2 | 33 | 17 | 65 |
| Cc1ccc(-n2nc(C(C)(C)C)cc2NC(=O)Nc2ccc(OCCN3CCOCC3)c3ccccc23)cc1 [GW839464] | 11 | 0 | 7 |  | 9 | 84 | 0 | 14 | 0 | 0 | 6 | 22 | 1 | 8 | 49 | 0 | 0 | 33 | 11 | 0 |
